# This excerpt belongs to a sample that is enriched for hits.
# Tgondii IFNg = T. gondii growth inhibition under IFN-gamma. Toxoplasma gondii growth in IFN-gamma-treated host cells; hits give low values. activity change, negative = inhibition, % (no concentration beside the values). 3.8% of 69,000 active. AID 1259416; in the data active = activity change below about -70%, passing the limit was not always enough;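 note: host cells are HeLa cells infected with Toxoplasma gondii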
# * = called active by the depositor; i = inactive; ! = not confirmed by another sample.
SMILES,Tgondii IFNg
CCOC(=O)c1nc(Nc2ccc(Cl)cc2)c2ccccc2n1,-32.1
CCN1c2ccccc2-n2cccc2C12CCN(C(=O)Nc1ccccc1C)CC2,-82.2*
O=C(NCc1ccco1)c1c(O)c2ccccc2[nH]c1=O,-1.6
Cc1cc(C)n(CC(O)Cn2c3ccc(Cl)cc3c3cc(Cl)ccc32)n1 (stereo not drawn),-35.5
O=C(Cn1ncc2c(N3CCN(c4ccccn4)CC3)ncnc21)N1CCN(c2ccccc2)CC1,26.4
COc1ccc(S(=O)(=O)Nc2ccc3c(c2)C(=O)N([C@H](C)CO)C[C@@H](C)[C@@H](CN(C)Cc2ccc(C(F)(F)F)cc2)OCCCC[C@@H](C)O3)cc1,-11.1
c1ccc2c(c1)CCCc1cc(NCCN3CCOCC3)nnc1-2,16.6
O=C(Cn1ncc2c(N3CCCC3)ncnc21)Nc1ccc(Oc2ccccc2)cc1,-59.6
NS(=O)(=O)c1ccc(NC(=O)c2ccc(-c3cc(Cl)ccc3Cl)o2)cc1,-100.3*
COCc1cc(CN(C)c2nc(-c3cccnc3)nc3c2cnn3C)[nH]n1,56.1
CC(C)NC(=O)N1CC[C@@H]2[C@@H](CO)N(C)c3ccc(-c4ccc(F)cc4)cc3[C@@H]21,-78.7*
COc1nn(CC(=O)Nc2nc3c(s2)CCCCCC3)c(=O)c2ccccc12,-85.6*
COc1cc2ncnc(Nc3ccc(O)c(Br)c3)c2cc1OC,-74.0*
CCCNC(=O)N(C)C[C@H]1Oc2cc(C#C[C@H](C)O)ccc2S(=O)(=O)N([C@@H](C)CO)C[C@@H]1C,102.9
CSc1ccc(C2c3[nH]c4ccccc4c3CCN2C(=O)c2ccc(C)cc2)cc1 (stereo not drawn),33.9
CCOc1ccccc1-c1nc(Cn2nnc(C(=O)Nc3cccc(SC)c3)c2C)c(C)o1,89.2
COc1cccc(CC2CN(c3ccc(C)nn3)CCO2)c1 (stereo not drawn),5.6
COCC(NC(=O)c1cc(-c2ccccc2Cl)oc1C)c1ccccn1 (stereo not drawn),-35.4
O=C(Cn1c(=O)cc(-c2nc(C3CC3)no2)c2ccccc21)NCc1ccco1,4.6
CCO[C@H]1CN(C(=O)Cc2ccsc2)[C@H]2COC[C@@H]12,76.5
CCc1cccc(-n2c(CNC)n[nH]c2=O)c1,-25.1
O=C1NC2(CCN(C(=O)c3csc4c3CCCC4)CC2)Nc2ccccc21,7.3
CCCCOc1ccc(C(=O)CCN(CC)CC)cc1,68.9
CO[C@@H]1CN(C)C(=O)c2ccc(NC(=O)c3nc4ccccc4s3)cc2OC[C@@H](C)N(Cc2cccnc2)C[C@H]1C,-84.8*
O=C(c1cccnc1)N1CCC2(CCN(c3cccnc3)C2=O)C1 (stereo not drawn),10.9
SMILES,Tgondii IFNg
CO[C@@H]1CN(C)C(=O)c2cc(NC(=O)c3ccc(Oc4ccccc4)cc3)ccc2OC[C@@H](C)NC[C@@H]1C,-115.4*
CC1CN(C(=O)c2nc3c(n2C(C)C)CCN(Cc2ccccc2)C3)CC(C)O1 (stereo not drawn),-48.8
COc1ccc(-c2nc(Nc3ccc(CN4CCC(C)CC4)cc3)c3ccccc3n2)cc1,-41.0
Cc1ccc(-c2nnc(-c3nc(NC(C)c4ccccc4)c4ccccc4n3)o2)cc1 (stereo not drawn),-63.4
Cc1cccc(CN2C(=O)CC3C2CCN3S(=O)(=O)C2CC2)n1 (stereo not drawn),5.0
Cc1oc(-c2cccc(F)c2F)nc1CN(CCO)CC12CC3CC(CC(C3)C1)C2,0.0
O=C(Nc1cccnc1)N1CCC(Cc2cccc(Oc3ccc(C(F)(F)F)cn3)c2)CC1,-73.6*
COc1ccc2c(O[C@H]3CC4C(=O)N(C)CCCC/C=C\[C@@H]5C[C@@]5(C(=O)NS(=O)(=O)C5CC5)NC(=O)[C@@H]4C3)cc(-c3nc(C(C)C)cs3)nc2c1C (stereo partly drawn),-74.0*
O=C1CCC(c2ccccc2)(C2CCN(Cc3ccc(I)cc3)CC2)C(=O)N1 (stereo not drawn),31.0
O=C(COc1ccc2c(c1)OCO2)NCc1cccnc1,4.4
Cc1cc(C)c(NC(=O)C(=O)NCCc2csc(-c3cccc(F)c3)n2)c(C)c1,-79.6*
COc1ccccc1-c1ccc2c(c1)O[C@H](CN(C)CC1CCOCC1)[C@@H](C)CN([C@H](C)CO)S2(=O)=O,-52.1
O=C(c1cc(COc2ccc(F)cc2Cl)on1)N1CCCCC1CCc1ccccn1 (stereo not drawn),-18.6
O=C1CC(c2ccsc2)c2cc3cn[nH]c3cc2N1 (stereo not drawn),1.1
Cc1nnnn1-c1cccc(C(=O)NC(C)CCc2ccccc2Cl)c1 (stereo not drawn),-8.4
CN(c1ncccc1CNc1nc(Nc2ccc3c(c2)CC(=O)N3)ncc1C(F)(F)F)S(C)(=O)=O,-80.1*
CCn1c(C2CCNCC2)nn(CC2CCCS(=O)(=O)C2)c1=O (stereo not drawn),-49.8
COc1cccc(-c2nc(CSc3nc4c(=O)[nH]c(C)nc4n3C)c(C)o2)c1OC,-0.8
COCC1CN(Cc2c(C)noc2C)Cc2ncn(CC3CC3)c21 (stereo not drawn),1.0
COC(=O)CSC(=O)NC(=O)c1ccccc1Oc1ccc(Cl)cc1Cl,-91.7*
Cc1cnc(-n2cnnc2)c(-c2ccc(C(C)N3CCOCC3)cc2)c1 (stereo not drawn),-1.3
COCC(=O)N1CCc2c([nH]c3ccccc23)C1c1ccc(C)cc1 (stereo not drawn),272.2
O=C(Cc1ccc2nc[nH]c2c1)Nc1ccc(OCc2ccccc2F)cc1,10.2
COc1ccc(-c2nc(Cn3nnc(C(=O)Nc4ccc(C)c(F)c4)c3C)c(C)o2)c(OC)c1,42.3
Cc1cnc(NCC(c2ccccn2)N(C)C)nc1N(C)C (stereo not drawn),24.3
SMILES,Tgondii IFNg
COc1ccc2c3c(n(C)c2c1)[C@@H](CO)N(Cc1nccs1)CC31CCN(C(=O)CN(C)C)CC1,4.6
CCC(CC)C(=O)Nc1c[nH]c(=O)[nH]c1=O,-6.8
O=C1c2cccc(O)c2C(=O)c2c(O)cccc21,11.6
Cc1ccc(C2(O)CCN(S(=O)(=O)c3sccc3C)CC2)nc1,-0.3
Cc1ccc(CN(C)Cc2c(C(=O)N3CCc4ccccc4C3)nc3ccc(Cl)cn23)o1,12.9
Cn1cc(C(CNC(=O)Nc2ccc(Br)cc2F)c2cccnc2)c2ccccc21 (stereo not drawn),i
CN(CCCc1cnn(C)c1)C(=O)c1cccnc1,19.1
CC(Oc1cccc(-n2ccnc2-c2ccccn2)c1)C(=O)O (stereo not drawn),4.7
O=C(NCCN1CCOC1=O)c1cccc2ccnn12,-3.9
Cc1cccc(-c2nnc(-c3nc(Nc4ccc(F)cc4)c4ccccc4n3)o2)c1,72.9
CC1c2ncc(CN3CCN(C)CC3)n2CCN1CC1CCOCC1 (stereo not drawn),103.5
COc1ccc2c(c1)N(C[C@H](C)CN(C)C)c1ccccc1S2,28.9
CN1C(=O)CCC12CCCN(C(=O)Cc1ccsc1)C2 (stereo not drawn),-53.6
Cc1ccoc1C(=O)NCC1(Cn2ccnc2)CC1,1.8
C=CC(=O)N1CCC2C(C[C@@H](CN3CCCC3)N2c2nccs2)C1 (stereo partly drawn),2.8
C=CCNC(=O)c1ccc(-c2cnc3ccccc3c2)o1,-82.2*
Cc1nc(C2CCNCC2)cc(N(C)Cc2sccc2C)n1,-27.9
O=C(Nc1ccc2c(c1)CN(Cc1ccccc1)C2)c1nc2ncccn2n1,-77.5*
Cc1cnc(N(C)Cc2n[nH]c3c2CCCC3)nc1N(C)C,-20.8
CCOC1C2CCC1N(S(=O)(=O)c1cccnc1)CCO2 (stereo not drawn),-2.8
O=C(C1CC2(CCNCC2)CN1)N1CC(n2cccn2)C1 (stereo not drawn),55.4
CN(C)C(=O)c1ccc2ncnc(N3CCCC3)c2c1,6.7
Cc1ccc(C)c(OCC(=O)N(C)Cc2cc(C(C)C)on2)c1C,10.0
